Source: PubChem (Broad Institute)
The list is not random: actives were taken first. Their share in the collection is about 1.8%.
RAD54 branch = inhibitors of human RAD54 branch migration. 360,000 tested, 0.14% active. inhibition, % at 10.4 µM. RAD54 Holliday junction branch migration, FAM/BHQ fluorescence;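 active means mean normalized replicate activity at least 40 and at least half of replicates scoring 40 or more; inconclusive means only one of the two criteria met; inactive means mean below 40 and under half of replicates reaching 40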;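 further: inhibitors cause a drop in the FAM fluorescence signal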
Target sequence (Q92698 whole entry, looked up): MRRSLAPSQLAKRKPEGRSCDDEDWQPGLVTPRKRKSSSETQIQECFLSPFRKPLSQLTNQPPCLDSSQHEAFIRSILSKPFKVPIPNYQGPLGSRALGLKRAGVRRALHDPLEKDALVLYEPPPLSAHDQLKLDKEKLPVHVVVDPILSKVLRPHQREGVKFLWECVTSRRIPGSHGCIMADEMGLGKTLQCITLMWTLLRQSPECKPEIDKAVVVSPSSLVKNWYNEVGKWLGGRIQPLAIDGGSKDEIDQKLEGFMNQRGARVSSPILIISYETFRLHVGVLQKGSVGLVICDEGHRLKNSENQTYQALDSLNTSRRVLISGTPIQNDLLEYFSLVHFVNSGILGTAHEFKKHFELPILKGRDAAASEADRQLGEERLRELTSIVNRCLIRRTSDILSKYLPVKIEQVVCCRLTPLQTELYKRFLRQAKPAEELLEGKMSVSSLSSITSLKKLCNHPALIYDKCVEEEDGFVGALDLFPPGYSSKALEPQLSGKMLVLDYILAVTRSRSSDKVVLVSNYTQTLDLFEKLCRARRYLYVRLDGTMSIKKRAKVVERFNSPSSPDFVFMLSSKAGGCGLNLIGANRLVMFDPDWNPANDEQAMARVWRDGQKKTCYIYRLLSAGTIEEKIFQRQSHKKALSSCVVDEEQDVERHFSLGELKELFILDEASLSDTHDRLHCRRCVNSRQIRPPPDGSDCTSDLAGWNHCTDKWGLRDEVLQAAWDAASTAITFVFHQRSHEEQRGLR
F508del corr = CFTR F508del correction in bronchial cells; 350,000 tested, 0.36% active; activity (quench increase), % at 7.58 µM; CFBE cells, YFP halide quenching; stimulated with forskolin plus potentiator P3; % fluorescence drop versus neutral controls;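 active means mean added fluorescence quench of at least 8% versus neutral control, with both replicates also reaching 8%; inconclusive means only one of the mean or replicate conditions met; inactive means mean below 8% and not both replicates reaching 8%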;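 further: cells transiently co-express mutant CFTR-F508del with the halide-sensitive YFP; corrector assay measuring rescue of mutant channel to the surface after 24 h compound exposure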
LGR2 inh = blocks bursicon-induced cAMP signaling via Drosophila LGR2; HEK293 LGR2, CRE-luciferase, bursicon-stimulated, 4 h; inhibition, % at 9.99 µM; 380,000 tested, 0.35% active;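 active means drop in luminescence signal, shown as inhibition above about 50% in the replicate tests, limit read from the data, passing the limit was not always enough; inconclusive means probably only some replicates passing the limit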;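 further: agonist challenge used bursicon conditioned medium at about half maximal strength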
EWS-Fli inh = EWS/Fli transcriptional activity inhibition | AID 651661 | 350,000 tested, 0.67% active | A673 NR0B1-luciferase reporter, viability-normalised | inhibition, % at 12.6 µM;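 active means mean inhibition of at least 50% after viability correction, with every replicate also passing that limit; inconclusive means mean reaches 50% but only one of two replicates passes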;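 further: firefly luciferase signal divided by Alamar Blue viability fluorescence both relative to DMSO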
RAD52 anneal inh = inhibitors of human RAD52 DNA annealing | P43351 | recombinant RAD52 DNA annealing, FRET fluorescence | inhibition, % at 18.7 µM | 360,000 tested, 0.46% active;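 active means every replicate showing at least 50% inhibition; inconclusive means mean inhibition at least 50% but not in every replicate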
INS-1E GSIS act = primary screen for activators of insulin secretion dependent on glucose, INS-1E cells, GLuc reporter luminescence; INS-1E GLuc reporter insulin secretion, 2-3 h; activation, % at 16.6 µM; 370,000 tested, 0.61% active;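 active means lowest replicate activation of at least 40%, so every replicate reaches that level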
Of the large screens only hits and unclear results are named; the others gave an inactive call; ! = not confirmed by another sample.

COc1ccc(C#Cc2cnc3c(c2)C(=O)N([C@H](C)CO)C[C@@H](C)[C@H](CN(C)C)O3)cc1	none
CC1CCCC(NC(=O)CN2C(=O)NC(C)(c3ccccc3)C2=O)C1C (stereo not drawn)	none
CCOC(=O)N1CCN(c2nc(-c3cccs3)nc3ccccc23)CC1	none
CC(C)(C)C1CCc2c(sc(NC(=O)c3cccs3)c2C(N)=O)C1 (stereo not drawn)	INS-1E GSIS act 44.7 (no result: F508del corr, EWS-Fli inh, RAD52 anneal inh)
COC(=O)c1ccc(CSc2nnc(CNC(=O)c3ccc(OC)cc3)o2)o1	none (no result: F508del corr, LGR2 inh, EWS-Fli inh, RAD52 anneal inh)
Cn1cnc2cc(NC(=O)COc3ccccc3)ccc21	none (no result: RAD54 branch)
CC1(C)C(=O)NCCN1C(=O)c1ccc2nc(Cc3ccccc3F)oc2c1	none
O=C(Nc1ccnn1C1CCN(Cc2ccc(CO)o2)CC1)c1ccccc1Cl	none
COc1cc(C2CC(c3cccs3)=NN2C(=O)CCl)ccc1OC(F)F (stereo not drawn)	EWS-Fli inh 61
Cc1ccc(-c2ccc3c(c2)O[C@@H](CN(C)C(=O)Nc2ccc(F)cc2)[C@@H](C)CN([C@H](C)CO)S3(=O)=O)cc1	F508del corr 8.5
CC1(Cc2ccc(F)cc2)C(=O)Nc2c(Cl)ccc(Cl)c21 (stereo not drawn)	F508del corr 8.8
c1cncc(-c2nc(N3CCCCCC3)c3ccccc3n2)c1	none (no result: F508del corr, LGR2 inh, EWS-Fli inh, RAD52 anneal inh, INS-1E GSIS act)
O=c1c(Cl)c(Cl)cnn1Cc1nnc(-c2ccccc2Br)o1	LGR2 inh 103 (no result: RAD54 branch)
CCCC1CCC(C(=O)Nn2c(C)nc3ccccc3c2=O)CC1 (stereo not drawn)	none
COc1ccc(C(C)(O)c2nc(-c3ccncc3)cs2)cc1 (stereo not drawn)	EWS-Fli inh 59
Cc1ccc(S(=O)(=O)N(C)C[C@H]2Oc3ncc(C#CC4(O)CCCC4)cc3C(=O)N([C@H](C)CO)C[C@@H]2C)cc1	none
CC(C)CN(C(=O)CN1C(=O)NC2(CCc3ccccc32)C1=O)C1CCS(=O)(=O)C1 (stereo not drawn)	none
COc1ccc2c3c([nH]c2c1)[C@H](CO)N(C(=O)CN(C)C)CC31CN(Cc2ccccc2)C1	RAD52 anneal inh 55 (no result: RAD54 branch)
COc1ccc(C2C(C(=O)c3ccccc3)N3c4ccccc4C=CC3C2[N+](=O)[O-])cc1 (stereo not drawn)	F508del corr 22.7 (no result: RAD54 branch)
COc1ccc(Nc2c3c(nc4ccccc24)CCC3)c(OC)c1	none
COc1ccc2c3c([nH]c2c1)[C@@H](CO)N(Cc1nccs1)CC31CCN(Cc2cccnc2)CC1	RAD52 anneal inh 60 (no result: RAD54 branch)
Cc1cc(C)c2c(C)nn(C3CCCCC3)c2n1	INS-1E GSIS act 71 (no result: RAD54 branch, F508del corr, LGR2 inh, EWS-Fli inh, RAD52 anneal inh)
COc1ccc([C@H]2CC(=O)C=C(c3cc(C)ccc3OC)C2)cc1	EWS-Fli inh 59.9
CCO[C@@H]1OC(C(=O)NCc2nc3ccccc3[nH]2)=C[C@H](C(C)(C)C)[C@H]1CCCO	EWS-Fli inh 53
CN1CCCCC(NC(=O)c2ccccc2)C1=O (stereo not drawn)	INS-1E GSIS act 117 (no result: RAD54 branch)
CN1C(=O)c2cc(NC(=O)c3cccs3)ccc2OC[C@H]2O[C@@H](CC(=O)NCC(F)(F)F)CC[C@H]21	none
CCCC(=O)N1CC2(CCN(S(C)(=O)=O)CC2)c2c([nH]c3cc(OC)ccc23)[C@H]1CO	none (no result: RAD54 branch)
CC(=O)Nc1nc(NCc2ccccc2Cl)n(-c2ccccc2)n1	INS-1E GSIS act 77.0
BrC(=C\c1ccccc1)/C=N/Nc1nc2ccccc2[nH]1	none (no result: F508del corr, EWS-Fli inh, RAD52 anneal inh)
COc1ccc(CNCCC(c2ccc(F)cc2)c2ccc(OC)cc2)cc1 (stereo not drawn)	none (no result: RAD54 branch, F508del corr, EWS-Fli inh, RAD52 anneal inh)
O=C(COc1cccc(Br)c1)N/N=C1\CCSC1	none (no result: RAD54 branch)
CCN(Cc1ccccc1)C(=O)c1cccnc1	none
CCOC(=O)Nc1ccc2c(c1)Sc1ccccc1N2C(=O)CCN1CCOCC1	INS-1E GSIS act 107 (no result: F508del corr, EWS-Fli inh, RAD52 anneal inh)
COc1ccccc1N1CCN(c2ccnc3cc(Cl)ccc23)CC1	EWS-Fli inh 54
CCCCNC(=O)C(=O)Nc1ccc2c(c1)N(S(=O)(=O)c1cccs1)CCC2	F508del corr 11.4 (no result: INS-1E GSIS act)
O=C(COC(=O)c1ccccc1C(=O)c1ccc(Cl)c([N+](=O)[O-])c1)NC1CC1	LGR2 inh 105.3, EWS-Fli inh 63.2
Cc1cc2c(cc(C(=O)OC(C)C(=O)NCc3ccc(F)cc3)n2C)o1 (stereo not drawn)	F508del corr 29
O=C(NCc1cccs1)c1cc(-c2ccccc2)nn1CC1CC(c2cccc([N+](=O)[O-])c2)=NO1 (stereo not drawn)	F508del corr 8.6 (no result: INS-1E GSIS act)
ON=C1c2cc(OCCN3CCCCC3)ccc2-c2ccc(OCCN3CCCCC3)cc21	RAD54 branch 86 (no result: F508del corr, LGR2 inh, EWS-Fli inh, RAD52 anneal inh, INS-1E GSIS act)
CCn1c(CSc2nnc(-c3ccncc3)n2CCOC)nc2cc(C(=O)O)ccc21	none
COc1ccc(N2C(=O)[C@@H]3[C@H](C2=O)[C@H](C(C)=O)N2c4ccccc4C=C[C@@H]32)cc1	none (no result: LGR2 inh, INS-1E GSIS act)
COc1ccc(C(CC(=O)c2ccc(C)cc2)C(C#N)C#N)cc1OC (stereo not drawn)	LGR2 inh 53 (no result: RAD54 branch, F508del corr, EWS-Fli inh, RAD52 anneal inh)
C[C@@H]1CN([C@@H](C)CO)S(=O)(=O)c2ccc(C#Cc3ccccc3)cc2O[C@@H]1CN(C)C(=O)CN(C)C	RAD52 anneal inh 51
CO[C@H]1CN(C)C(=O)c2cc(NC(=O)Nc3ccc(Cl)c(Cl)c3)ccc2OC[C@H](C)NC[C@H]1C	RAD52 anneal inh 54
O=C(NCCCN1CCOCC1)c1ccc(Cl)c(S(=O)(=O)N2CCCCCC2)c1	none (no result: F508del corr, LGR2 inh, EWS-Fli inh, RAD52 anneal inh, INS-1E GSIS act)
CC(=O)c1cccc(NC(=O)C(C)OC(=O)/C=C/c2cccs2)c1 (stereo not drawn)	none
C[C@@H]1CCCCO[C@@H](CN(C)S(=O)(=O)c2cccs2)[C@@H](C)CN([C@@H](C)CO)C(=O)c2cc(NS(=O)(=O)c3cn(C)cn3)ccc2O1	RAD52 anneal inh 111.3
Cc1cc(=O)[nH]c(SCC(=O)c2ccccc2)c1C#N	INS-1E GSIS act 43 (no result: F508del corr, EWS-Fli inh, RAD52 anneal inh)
CCCCCCCCN1C(=O)[C@@H](CC(=O)N2CCN(C(=O)c3ccco3)CC2)C[C@@]2(C(=O)OC)C1=C[C@H](C1CCCC1)O[C@@H]2C	INS-1E GSIS act 54.1 (no result: RAD54 branch)
CCOC(=O)C1C(=O)C=C(c2cccs2)CC1c1ccccc1 (stereo not drawn)	none (no result: RAD54 branch, F508del corr, INS-1E GSIS act)
CN(C)C(=O)c1cccc(-c2cnc3c(NC=O)cc(-c4cccc(F)c4)cn23)c1	none
O=C1CN(C(=O)c2ccccc2F)c2ccccc2N1	none (no result: F508del corr, EWS-Fli inh, RAD52 anneal inh)
Cc1noc(C)c1S(=O)(=O)Nc1ccc2c(c1)C(=O)N([C@@H](C)CO)C[C@H](C)[C@@H](CN(C)C(=O)C1CCCCC1)OCCCC[C@@H](C)O2	none
CC(C)(C)[S@](=O)N1Cc2cc(C(=O)NC3CCC3)nc(-c3cccc(-c4ccccc4F)c3)c2[C@@H]1CCO	none
O=C(COc1ccccc1-c1ccccc1)NCc1ccco1	none (no result: RAD54 branch)
